From ChEMBL document CHEMBL3988442, “University of Dundee, Small-Polar-MMV Screening Library” (2021)
Screen size: about 69,000 compounds; about 950 (1.4%) showed an effect of 50% or more. For the sample, strong results were picked, then their nearest neighbours and some compounds at random.

Each compound was assayed on Mycobacterium tuberculosis (assay: Cornell M. t heat shock assay; further: in the data most compounds retested in dose-response had high values).
Format: functional, organism-based
Design: dose or concentration left out as unconfirmed

SMILES	Percent Effect [%]
CCOCC1CN(Cc2cccnc2)Cc2nn(C)cc21.O=C(O)C(F)(F)F.O=C(O)C(F)(F)F (stereo not given)	-34.52
CCn1ncc2c1C(COC)CN(Cc1ccc(F)cc1)C2.O=C(O)C(F)(F)F.O=C(O)C(F)(F)F (stereo not given)	-13.12
CN1CCCC2(CCN(Cc3cncn3C3CCCCC3)C2)C1=O (stereo not given)	13.88
CCn1c(CN(C)C)nnc1C1CCN(c2ccnc(C)c2)CC1	105.5
COc1cc(COCC2CCN(Cc3cccnc3)CC2)cc(OC)c1.O=C(O)C(=O)O	-22.42
Nc1nc(CN2CCCCC2Cn2cncn2)nc2ccccc12 (stereo not given)	-45.18
Cc1ccc2c(c1)C(NC(=O)N(C)C)CC21CCN(CC2CC2)CC1.O=C(O)C(F)(F)F (stereo not given)	-3.475
c1ccc(-c2nnc(CNCC3CCCN3c3cccnn3)o2)cc1 (stereo not given)	-22.96
Cc1ncccc1NC(=O)[C@H]1C[C@@H]2CCN(Cc3nccs3)C[C@@H]2O1.O=C(O)C(F)(F)F.O=C(O)C(F)(F)F	-3.608
Cc1ccc(CNC(c2cccc(F)c2)c2nccn2C)o1.Cl (stereo not given)	79.6
Cl.Cl.c1ccc2c(c1)C(NC1CCCC1)CC21CCNCC1 (stereo not given)	-6.748
COCCN(C/C=C/c1ccccc1)Cc1[nH]cnc1C	-1.061
O=C(Nc1cccnc1)[C@H]1C[C@@H]2CN(C(=O)NC3CCCC3)C[C@H]1O2	-0.1164
CC1CCN(c2ncc3c(n2)CN(C2CCS(=O)(=O)C2)C3=O)CC1 (stereo not given)	-20.34
CCc1cc(NCCCNS(C)(=O)=O)nc(-c2ccccn2)n1	56.84
COc1ccccc1C(=O)N1CC(=O)N(CC2CC2)CC(O)C1 (stereo not given)	43.16
Cc1cnn(CC2CCCN2Cc2ncc(-c3ccccc3)o2)c1 (stereo not given)	61.17
O=C(c1ccco1)N1C(CO)[C@]2(O)CC[C@H]1CC2 (stereo not given in full)	34.52
Cc1cc(CN(C)CCC(O)c2ccccc2)no1 (stereo not given)	50.59
CCN(CC)C1CCN(C(=O)c2cc3cc(C)cc(C)c3nc2C)CC1.Cl	6.865
O=C(CCNC1(c2nccs2)CCCC1)N1CCOCC1	-14.8
CC(C)NC(=O)CC1COC2(CCN(Cc3ccccc3)CC2)C1.O=C(O)C(F)(F)F (stereo not given)	-5.683
Cc1cccnc1CN1CCN(c2noc(-c3ccccc3)n2)CC1	100.3

SMILES	Percent Effect [%]
C[C@@H]1CN(Cc2c[nH]c(CC3CCCC3)n2)CC[C@]1(C)O	-1.066
O=C1CN(Cc2nnc(-c3ccccc3Br)o2)CCN1	14.67
CCc1cnc(N2CCC3(CC(=O)N(Cc4csc(C)n4)C3)C2)nc1.O=C(O)C(F)(F)F (stereo not given)	1.546
CC1c2ncc(CNC(=O)C3CC3)n2CCN1Cc1cccnc1.O=C(O)C(F)(F)F.O=C(O)C(F)(F)F (stereo not given)	-10.62
CC(=O)NC1CCN(c2cnc(C3CCNCC3)cn2)CC1.Cl	-24.22
Cc1nc(COC[C@@H]2CC[C@H]3[C@H](CCN3c3ncccn3)O2)cs1.O=C(O)C(F)(F)F	3.819
CN1CCc2nc(C3CCCN(C(=O)CC4CCCCC4)C3)ncc2C1 (stereo not given)	-14.45
N#CCCN(CCC#N)C(=O)c1ccc(OCC2CC2)cc1	94.69
Cn1cc(CN2CC[C@]3(C[C@H](Oc4ccccn4)CO3)C2)cn1.O=C(O)C(F)(F)F.O=C(O)C(F)(F)F	21.89
COc1ccc(CN2C[C@@H](N(C)Cc3ccco3)[C@H]3OCCC[C@H]32)cc1.O=C(O)C(F)(F)F.O=C(O)C(F)(F)F	2.974
O=C(NCC1CC1)[C@H]1C[C@H]2OCC[C@H]2N(CCc2ccccc2)C1.O=C(O)C(F)(F)F	-0.2328
CS(=O)(=O)CCC(=O)NC1(c2cccc(C(F)(F)F)c2)CCC1	-20.78
Cc1ccc(-c2cc(-c3c(C)nn(CCO)c3C)c(C#N)c(N)n2)cc1	10.03
Cc1ccc(C(=O)Nc2cn[nH]c2)cc1	-8.204
CN(C)[C@@H]1CCN(C(=O)Cc2ccc(F)cc2)[C@H]1Cc1cnn(C)c1.O=C(O)C(F)(F)F	10.95
CCNc1ncc2c(n1)CN(c1cccc(OC)c1)C2=O	4.456
CC(C)COC(=O)N1CC(=O)N(Cc2ccc(Cl)cc2)CC(O)C1 (stereo not given)	47.42
O=C(Nc1nccs1)c1csc(NC2CCCC2)n1	106.3
Cc1nn(C)c2c(=O)n(CC(=O)NCc3ccccc3Cl)ccc12	-7.047
O=C(O)C(F)(F)F.O=C1CC[C@]2(CC[C@@H](NCc3ccsc3)CC2)N1Cc1ccccc1	-7.125
O=C(O)C(F)(F)F.O=C(O)C(F)(F)F.O=C1[C@H]2CN(Cc3cccs3)C[C@H]2CN1CCN1CCCC1	-16.55
CCN1CCC(=O)N(C)Cc2cc(F)ccc21	13.57
Cc1ccc(CN(Cc2cccnc2)C2CC(C)(C)NC(C)(C)C2)s1.O=C(O)CC(O)(CC(=O)O)C(=O)O	-4.253

SMILES	Percent Effect [%]
CCn1cc(N2Cc3nc(N(C)C)ncc3C2=O)cn1	8.315
Cc1nc(CN2C(=O)CCC23CCN(Cc2ccoc2)CC3)cs1.O=C(O)C(F)(F)F.O=C(O)C(F)(F)F	-26.87
Cc1cccc(CNC(Cc2ccsc2)c2nc(C)c(C)s2)n1.Cl (stereo not given)	106.6
Cc1nc[nH]c1CN(Cc1ccccc1F)C1CC(C)(C)NC(C)(C)C1.O=C(O)CC(O)(CC(=O)O)C(=O)O	-2.69
CC1CCCCN1C(=O)CN1CCN(c2ccc3nncn3n2)CC1 (stereo not given)	5.269
Cc1oncc1C(=O)N1C[C@H](OCc2ccccn2)[C@H]2OCCC[C@H]21.O=C(O)C(F)(F)F	-20.31
Cc1ccc(C(=O)N2Cc3c(CN(C)C)nn(C)c3C2)cc1C.O=C(O)C(F)(F)F	-17.18
O=C1CCCN1CCN1CCCC(c2ccn[nH]2)C1 (stereo not given)	4.433
CC(NC(=O)NCc1ccccc1)(C(=O)O)c1ccco1 (stereo not given)	-8.455
CS(=O)(=O)Nc1cnn(Cc2cccc(Cl)c2)c1	-3.827
Fc1ccc(OCc2nnc([C@H]3CCN(Cc4ccncc4)C3)o2)cc1	43.75
Cn1ccc(C(=O)N2CCOC3(COCCN(CC4CC4)C3)C2)n1.O=C(O)C(F)(F)F (stereo not given)	32.82
CN(C)Cc1cc(C2CCCCN2S(=O)(=O)Cc2ccccc2)nn1C.Cl (stereo not given)	-25.85
N#CCCN(Cc1ccco1)C(=O)c1ccc(OCC2CC2)cc1	14.1
Fc1cnc(N2CCO[C@H]3[C@H](OCC4CCOCC4)CC[C@@H]32)nc1.O=C(O)C(F)(F)F	47.96
COc1ccc2c(c1)CN(C)C(=O)CCN2CC(O)C(F)(F)F (stereo not given)	35.74
CCCc1nc(N(C)CCc2noc(C(C)C)n2)c2cnn(C)c2n1	-6.302
COCCN1CCCn2c(nc(Cn3cncn3)cc2=O)C1.O=C(O)C(F)(F)F	17.08
CN1[C@H](CN2CCCC2)C[C@@H]2CN(C(=O)Cc3ccsc3)CC[C@@H]21.O=C(O)C(F)(F)F.O=C(O)C(F)(F)F	-7.166
Cl.O=C(N[C@@H]1CN[C@H]2CCCO[C@H]21)c1cnccn1	-42.37
CCn1cc(CN(C)S(=O)(=O)c2cnn(CC)c2C)c(C)n1	95.67
COCCn1cc2c(n1)C(CNCc1cccc(OC)c1)OCC2.O=C(O)C(F)(F)F (stereo not given)	-15.92
CCc1[nH]c2c(CNc3nccc(N)n3)cc(C)cc2c1C	83.04

SMILES	Percent Effect [%]
CCOC1COC2(CCN(Cc3cccc(F)c3)CC2)C1.O=C(O)C(F)(F)F (stereo not given)	-9.066
CN(C)c1ncc(-c2cc(C(=O)NCCO)n(CC3CC3)c2)cn1.O=C(O)C(F)(F)F	-4.821
CN(C)[C@@H]1CN(C(=O)Cc2ccc(F)cc2)[C@@H]2CCCO[C@H]12.O=C(O)C(F)(F)F	-22.98
CC(C)=CCN1C(=O)[C@H]2CC[C@@H]1CN(Cc1cccnc1N)C2	105.7
COCC1CN(Cc2cnn(C)c2)Cc2nn(C)cc21.O=C(O)C(F)(F)F (stereo not given)	-8.537
CCCc1ccc(OC23CCCN(CC2)C3)c(OC)c1 (stereo not given)	85.22
Cc1ccc(CN2CCn3c(CNC(=O)c4cccn4C)cnc3C2)s1.O=C(O)C(F)(F)F	7.209
CC(C)Oc1ccc(CNC(=O)C2CCS(=O)(=O)C2)cn1 (stereo not given)	-25.56
COc1cc2cc(C)c(SCCN3CCCCC3)nc2cc1OC.Cl	8.064
Cc1ccc(N2CCCC(c3[nH]ncc3Cc3ccccc3)C2)nn1 (stereo not given)	8.561
O=S(=O)(NCCNc1ccc(-n2cccc2)nn1)c1ccccc1	100.9
CC(C(N)=O)n1nc(-c2cccs2)cc(N)c1=O (stereo not given)	10.66
COCCNC(=O)CCc1c(C)nn(-c2nc(C)c(C)c(=O)[nH]2)c1C	37.18
O=C(Nc1c(N2CCCC2)cccc1N1CCCC1)c1cnsn1	3.548
Cl.O=C(N1CCCC1)C1(Cc2ccc(-c3cccs3)cc2)CCNC1 (stereo not given)	-20.63
CS(=O)(=O)N1CCCC(c2nc(-c3ccccc3)c[nH]2)C1 (stereo not given)	-20.18
Cc1nnsc1CN1C[C@H]2CC[C@@H]1CN(Cc1ccccn1)C2	-2.005
CCS(=O)(=O)Nc1cnn(Cc2cccc(Cl)c2)c1	69.75
CC(C)CCOCCNC(=O)Nc1cc(C(F)(F)F)c[nH]c1=O	62.92
Fc1ccccc1CN1CCC(c2noc(-c3ccccn3)n2)CC1	13.63
O=C1c2c(O)cc(O)cc2O[C@@H](c2ccc(O)cc2)[C@@H]1O	53.66
